According to ChEMBL document CHEMBL4513216, “Probing the Open Global Health Chemical Diversity Library for Multistage-Active Starting Points for Next-Generation Antimalarials” (ACS Infect Dis, 2020):
Out of some 69,000 compounds screened, about 8,600 (12%) showed an effect of 50% or more. The entries come from a sample that favours strong results as a whole.

Each molecule was assayed on Plasmodium berghei (assay: Screen against P. berghei liver stage (PbLuc), transformed with Luciferase, at 10uM). Conditions: tested at 10 uM.
Type: functional, HepG2

Row | Compound | INHIBITION
1 | COc1cc(C)ccc1C(=O)N1C[C@@H](CN(C)CCO)[C@@H](CO)C1 | -1.38%
2 | CS(=O)(=O)c1ccc(-c2cnc(C3CCCN3)cn2)cc1 (centres undefined) | 45.95%
3 | COCCN1CCC(CN(C)c2nc3c(s2)c(C)nn3C)C1 (centres undefined) | 48.5%
4 | CC(C)(C)C(=O)N1CC(=O)N(Cc2ccco2)CC(O)C1 (centres undefined) | 40.4%
5 | CC(C)N(Cc1ccc(Cl)c(Cl)c1)C(=O)Cn1cncn1 | 9.55%
6 | COCC(=O)N1CCCCC1c1nc(C)c2c(n1)N(C1CC1)C(=O)CC2 (centres undefined) | 36.9%
7 | c1ccc(C(NCc2nnc(-c3ccco3)o2)C2CCC2)cc1 (centres undefined) | 50.8%
8 | CN(C)c1ccc(CN2CCC(C(O)Cc3ccccc3)CC2)cn1 (centres undefined) | -42.8%
9 | CNc1cc(C(=O)N(C)Cc2cc(-c3cccs3)n[nH]2)ccn1 | 47.6%
10 | CCN(C(=O)COC)C(c1ccc(Cl)cc1)c1ccccn1 (centres undefined) | 44.9%
11 | O=C(Nc1ccc(-n2ccc(C(=O)O)n2)cc1)c1ccccc1 | 39.5%
12 | CCc1ccc(C2CC(=O)Nc3c2c(=O)[nH]n3C(C)C)cc1 (centres undefined) | 79.7%
13 | CCCn1ncc(C(=O)N(C)Cc2cc(C3CC3)[nH]n2)c1C | 40.6%
14 | CN(Cc1cccnc1)C[C@@H]1OC[C@H]2CN(Cc3ccoc3)CC[C@H]21 | 2.79%
15 | O=c1c2c[nH]c(N3CCOCC3)nc-2cn1Cc1cccc(F)c1 | 33.4%
16 | CC(C)(C)CC(=O)NS(=O)(=O)c1ccc(F)cc1C(F)(F)F | -15.5%
17 | Cc1ccccc1CS(=O)(=O)Cc1nc(C2CC2)no1 | 9.16%
18 | CCN1CCN(c2nc(O)cc(Cc3ccccc3F)n2)CC1 | 10.9%
19 | Cn1cc(CN2CC[C@H]3O[C@H](C(=O)NC4CC4)CC[C@H]32)c2ccccc21 | 66.8%
20 | CCn1c(Cn2cncn2)nnc1C1CCN(Cc2ccncc2)CC1 | -22.1%
21 | Cc1ccsc1C(=O)NCc1cccnc1N(C)CCc1ccccn1 | 9.91%
22 | CCOCCCNC(=O)C1(C)CCC(=O)N1c1ccccc1OC (centres undefined) | 32.1%
23 | O=C1CC[C@H]2CN(Cc3cccnc3)CC[C@H]2N1CCc1c[nH]cn1 | 23.9%
24 | Cc1cc(CN2CCCC2)cc(Oc2nc(C)cnc2C)c1 | 89.4%
25 | O=C1CC2(CCN(Cc3ccccn3)C2)CN1c1cncnc1 (centres undefined) | -3.41%
26 | CCN(Cc1cccc2c1OCO2)C(=O)NC1CC1 | 36.4%
27 | O=C(Nc1cnn(CCN2CCOCC2)c1)c1ccccc1O | 55.9%
28 | N#Cc1c(Cl)nsc1NCc1ccc(N2CCCC(C(N)=O)C2)cc1 (centres undefined) | 26.6%
29 | Cc1cc2c(=O)n3c(nc2s1)CCN(C(=O)c1ccnn1C(C)C)CC3 | 11.1%
